# The list is not random: actives were taken first. Their share in the collection is about 18%.
# DT40 TDP1 CPT – growth inhibition of DT40 Tdp1-/-;hTDP1 cells with camptothecin (screen for TDP1 inhibitors). chicken DT40 Tdp1-/-;hTDP1 cells + 20 nM CPT, ATP luminescence, 48 h. Potency, µM (top dose mostly 46.2 µM), for inactives: top-dose activity change, negative = growth inhibition, usual class: inhibitors. 420,000 compounds, 12% hits; further: nearly all actives have a fitted effect of over 55% in size
#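 Cell growth measured by CellTiter-Glo luminescence after a minimum 48 h, 37 C compound exposure with 20 nM CPT in Tdp1-knockout DT40 cells stably expressing hTDP1, seeded 400/well; qHTS titration format.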
# KAT2A inh – blocks human GCN5L2 histone acetyltransferase. 390,000 compounds, 0.21% hits. GCN5L2 HAT assay, ThioGlo1 CoA-SH fluorescence. Potency, µM (top dose mostly 58.9 µM), without a hit: at the top dose activity change, negative = inhibition, actives largely listed as inhibitors
#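 Free CoA generated was detected with ThioGlo1 (50uM) fluorescence at Ex340nm/Em540nm, read immediately and after 20 min at room temperature. Enzyme, 20 nM in HEPES pH 7.5 buffer, saw compounds 15 min before adding 75uM H3(1-25) peptide and 70uM acetyl-CoA.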
# PLK1 PBD block – blocks phosphopeptide binding to human PLK1 polo-box domain | P53350 | Plk1 PBD binding of FITC phosphopeptide, fluorescence polarization | Potency, µM, for the others: max response, negative = inhibition, actives largely listed as inhibitors | 360,000 compounds, 2.8% hits; further: series mostly up to about 57 µM; nearly all actives have a fitted effect of over 65% in size
# VDR inhibitor – inhibitors of human vitamin D receptor | VDR-SRC2-3 peptide fluorescence polarization, 2 h | Potency, µM, without a hit: max response, negative = inhibition, actives largely listed as inhibitors | 400,000 compounds, 0.93% hits | AID 504847
# Target sequence (P11473 whole entry, looked up): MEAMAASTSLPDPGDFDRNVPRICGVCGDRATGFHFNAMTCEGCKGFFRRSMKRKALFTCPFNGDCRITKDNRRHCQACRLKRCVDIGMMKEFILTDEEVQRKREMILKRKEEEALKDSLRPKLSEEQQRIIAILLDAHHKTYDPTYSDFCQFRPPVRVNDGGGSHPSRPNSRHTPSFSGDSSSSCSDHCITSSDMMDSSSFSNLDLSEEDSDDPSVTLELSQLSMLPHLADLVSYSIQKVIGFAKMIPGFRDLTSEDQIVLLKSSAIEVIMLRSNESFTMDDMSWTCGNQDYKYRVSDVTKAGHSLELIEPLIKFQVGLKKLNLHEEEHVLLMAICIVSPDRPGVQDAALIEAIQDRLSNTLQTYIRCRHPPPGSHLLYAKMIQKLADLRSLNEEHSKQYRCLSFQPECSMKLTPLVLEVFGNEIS
#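 Fluorescence polarization assay of small-molecule disruption of VDR binding to coregulator peptide SRC2-3. Compounds and controls pin-transferred, then read after 2 h incubation at ambient room temperature.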
# TDP1 block – blocks human tyrosyl-DNA phosphodiesterase 1. recombinant TDP1, AlphaScreen DNA substrate cleavage. 350,000 compounds, 0.28% hits. Potency, µM (highest dose often 130 µM), for inactives: top-dose activity change, negative = inhibition, usual class: inhibitors. AID 485290; further: nearly all actives have a fitted effect of over 40% in size
#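 Steps: enzyme plus compound, 15 min RT; add biotin/phosphotyrosine-FITC oligonucleotide (15 nM final), react 5 min; add donor/acceptor beads (10 ug/ml final), 10 min; read AlphaScreen. Tdp1 at 1 nM final.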
# TDP1 cell noCPT – qHTS for Inhibitors of human tyrosyl-DNA phosphodiesterase 1 (TDP1): qHTS in cells in absence of CPT. DT40 Tdp1-/- hTDP1 cells, no CPT, ATP luminescence, 48 h. Potency, µM (series often up to 46.2 µM), inactives show at the top dose activity change, negative = growth inhibition, hits mostly inhibitors. 420,000 compounds, 15% hits; further: nearly all actives have a fitted effect of over 55% in size
#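 No-CPT arm: Tdp1-/-;hTDP1 DT40 cells (400/well) plus compounds, incubated ≥48 hr at 37 °C. Readout CellTiter-Glo luminescence.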
# * = called active by the depositor; ? = inconclusive; . = no result shown; [ ] = remark or other dose. The call rests on the fitted dose curve; in most records, active means well fitted curve in the direction sought with a large enough effect; inconclusive means small, poorly fitted or top-dose-only effect, or another doubt; inactive means no such curve, though single readings can be large; an effect the other way counts as inactive or inconclusive. On the % scale 0 is the no-effect control and ±100 the full control effect; potency means the concentration at half of the fitted maximal effect.
SMILES,DT40 TDP1 CPT,KAT2A inh,PLK1 PBD block,VDR inhibitor,TDP1 block,TDP1 cell noCPT
COc1ccc(-c2noc(CSc3nnc(C)n3-c3ccc(C)cc3)n2)cc1,?,0.8%,.,-3.5%,-1.2%,?
COc1ccc(CN2CCN(Cc3ccc(Br)cc3)CC2)c(OC)c1OC,?,-5.9%,-11.4%,-11.1%,.,16.4µM*
COc1ccc(C2c3c(-c4ccccc4O)n[nH]c3C(=O)N2CCc2ccc(OC)c(OC)c2)cc1 (stereo not given),20.6µM*,-6.4%,-5.5%,11.5%,9.1%,23.1µM*
COCC(C)n1c(C)cc(C(=O)COC(=O)c2cc(=O)[nH]c3ccccc23)c1C (stereo not given),?,-10.9%,-9.0%,?,9.4%,?
CC(C)(C)OC(=O)N[C@@H](Cc1ccccc1)c1nnc(SCC(N)=O)o1,3.1%,-0.1%,-8.6%,-27.9%,-1.4%,-3.5%
CCN(CC)C(=S)SCC(=O)c1ccc(Br)cc1,-3.7%,-1.1%,2.7%,-14.5%,5.3%,23.1µM*
CCN(CC)CCNC(=O)C1c2cc(OC)c(OC)cc2C(=O)N(C)C1c1cccs1 (stereo not given),-8.3%,-3.0%,3.7%,-0.6%,4.9%,21.3%
COc1ccc(CN2[C@@H](CC(C)=O)c3cc(C(F)(F)F)ccc3S2(=O)=O)cc1,15.8µM*,.,-4.1%,-0.9%,.,20.6µM*
CCC(C)N1CC(O)=C(c2nc3ccccc3[nH]2)C1=N (stereo not given),23.1µM*,-2.3%,-3.8%,3.8%,8.3%,?
CC(C)C[C@H]1CN=C(Nc2ccccc2)N1CC(C)C,-26.0%,-16.9%,-4.3%,-5.9%,-3.2%,-23.8%
C[C@H]1CN([C@@H](C)CO)S(=O)(=O)c2ccc(Br)cc2O[C@H]1CN(C)S(=O)(=O)c1ccccc1F,2.9%,.,-0.1%,.,.,4.5%
Oc1c(Br)cc(Br)cc1/C=N/c1nc2c(s1)CCCC2,?,.,?,?,.,16.4µM*
Cc1ccc(C)c(CSc2nc3c([nH]c4ccccc43)c(=O)n2C)c1,6.51µM*,3.4%,.,14.1%,0.0%,3.26µM*
COc1ccc2oc(=O)c(-c3csc(Nc4cccc(O)c4)n3)cc2c1,?,-11.3%,-5.2%,1.2%,0.6%,16.4µM*
COc1ccc(-c2nc(NC(=O)c3ccc(OCC(=O)N4CCOCC4)c(OC)c3)sc2C)cc1,23.1µM*,-6.1%,8.5%,-6.9%,9.1%,18.4µM*
Cc1ccccc1Cn1nc(C)c(NC(=O)c2sc3ccccc3c2Cl)c1C,?,42.8%,-2.3%,-15.0%,2.9%,20.6µM*
Cc1cc(C)cc(-n2c(C)cc(C(=S)N3CCOCC3)c2C)c1,?,-5.7%,18.9µM*,-22.4%,-2.7%,11.6µM*
OCCC1CN(Cc2cc3c(cc2Cl)OCO3)CCN1Cc1ccccc1 (stereo not given),?,-1.2%,3.3%,6.8%,.,?
COc1ccccc1N1CCN(C(=O)c2c(-c3ccccc3Cl)noc2C)CC1,?,-2.3%,-5.6%,3.8%,4.1%,20.6µM*
CN(CC(=O)Nc1ccccc1Cl)C(=O)COC(=O)c1nc(Cl)c(Cl)c(Cl)c1Cl,?,-18.0%,-19.8%,-14.6%,2.5%,?
COc1cccc(N2CC(C)Cn3c2nc2c3c(=O)[nH]c(=O)n2C)c1 (stereo not given),?,-0.6%,-10.5%,6.3%,.,?
COc1ccc(NC(=O)c2cc3c(=O)n(C)c4ccccc4c3n2C)cc1OC,?,-7.8%,-3.6%,-18.3%,2.6%,?
CCOC(=O)c1cc(-c2ccccc2)n(-c2cccc(C(=O)N(CC)c3ccccc3)c2)c1C,14.6µM*,-4.7%,.,-0.8%,0.9%,18.4µM*
Cc1ccc(N2CC(NC(=O)C3CCCCC3)CC2=O)cc1C (stereo not given),-9.9%,3.8%,.,-2.1%,0.0%,-23.6%
Cc1nn(Cc2ccc(Cl)c(Cl)c2)c(C)c1NC(=O)c1sc2ccccc2c1Cl,?,-7.9%,2.6%,-8.5%,3.2%,14.6µM*
SMILES,DT40 TDP1 CPT,KAT2A inh,PLK1 PBD block,VDR inhibitor,TDP1 block,TDP1 cell noCPT
Cc1ccn2c(=O)c(C(=O)NCCc3ccc(S(N)(=O)=O)cc3)c(O)nc2c1,-11.1%,-6.8%,.,10.4%,0.0%,-12.9%
COC(=O)CN(c1cc(Cl)ccc1OC)S(=O)(=O)c1ccc(C)cc1,?,-8.5%,-7.8%,1.4%,-3.1%,18.4µM*
Cc1ccc(COc2ccc(-c3cc(C(F)(F)F)n4nc(C)cc4n3)cc2)cc1,-21.4%,-9.6%,.,6.3%,1.9%,-8.0%
O=C(CN1C(=O)NC2(CCCCCCC2)C1=O)Nc1ccc(OC(F)F)cc1,23.1µM*,-2.3%,-2.4%,-1.0%,-0.2%,18.4µM*
CC(C)N1C(=O)C(O)(c2c[nH]c3ccccc23)c2ccccc21 (stereo not given),-21.7%,0.8%,.,0.4%,0.6%,?
O=C(CN1C=NS(=O)(=O)c2ccc(C(F)(F)F)cc21)Nc1cccc(C(F)(F)F)c1,-8.0%,-2.3%,.,16.6%,3.4%,4.9%
O=C(NCCC1CCCCN1S(=O)(=O)c1ccc(F)cc1)C(=O)Nc1ccccc1 (stereo not given),?,-2.5%,-12.0%,-14.1%,0.3%,18.4µM*
N#CCCn1c(=S)[nH]c2ccccc21,-1.3%,2.5%,?,3.1%,-7.9%,-11.9%
Cc1ccc(OCCn2cc(C=O)c3ccccc32)cc1,?,-12.3%,-15.5%,4.6%,-7.2%,?
CCN1C(=O)[C@@H]2[C@@H](c3ccc(-c4ccc(C(C)=O)cc4)c(OC)c3)N3CCCC[C@@]3(C(=O)OC)[C@@H]2C1=O,?,-3.7%,-2.7%,-2.5%,1.6%,14.6µM*
Cc1cccc(-n2c(C)cc(C(=S)N3CCOCC3)c2C)c1C,14.6µM*,-1.9%,?,?,2.8%,18.4µM*
Cc1nc(-c2coc3c(O)c(O)ccc3c2=O)cs1,-17.9%[9.04 µM],.,.,-10.2%,1.9%,3.8%[9.04 µM]
Cc1cccc(C)c1Nc1nnc(SCC(=O)c2ccc(Br)s2)s1,?,-8.8%,23.8µM*,?,4.2%,16.4µM*
COc1ccccc1N1C(=O)c2ccccc2C1=O,.,.,.,.,-0.1%,.
O=C1[C@@H]2[C@H](C(=O)N1CC(O)COCc1ccccc1)C1C=C[C@H]2C1 (stereo not given in full),-0.6%,.,-4.3%,3.2%,.,8.8%
Cc1nc(NC(=O)C2CC2)sc1C(=O)Nc1ccccc1,-20.3%,-3.6%,-1.2%,12.0%,3.9%,-28.6%
COc1cc(-c2nnc3n(CCc4ccccc4)c(=O)c4ccccc4n23)cc(OC)c1OC,?,-4.0%,-0.1%,6.6%,3.4%,16.4µM*
COc1cc(C(=O)Nc2ccc(S(=O)(=O)N3CCCCC3)cc2)ccc1OCC(=O)N1CCOCC1,-19.9%,.,2.0%,-10.9%,.,-9.1%
